In all, about 25,000 sequences were measured (“ln(normalized median fluorescence intensity)”: median about 6.7, highest 2% from about 10 on). Many of the other results were omitted from the sample, so the highest values are more common in it than they were.
tested on: PfHDP1 homeodomain (GST-tagged); assay: gcPBM binding intensity (ln(normalized median fluorescence intensity)); higher = stronger DNA binding
Outline: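 Using an Agilent 4 × 180k array, primer-extended double-stranded 36-bp intergenic genomic probes and negative controls were exposed for 1 h to GST-fused P. falciparum DNA-binding domains expressed in E. coli. Binding was carried out in 1× PBS with 1% milk, 0.2 mg/ml BSA, 0.5% salmon testes DNA and 0.03% Triton X-100, and protein was detected with Alexa488 anti-GST antibody and a 488 nm scan. Binding intensity is the highest Masliner-normalised natural-log median intensity across replicate spots of either probe orientation.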

In order of rising “gcPBM binding intensity (ln)” value:
1. AAAATTAAAATAGTAATACACACTTCATAGGAAATG [CACACA_site1762]  6.02
2. AATCTAATTAAAATCACACATATATTCGTCGTAATA [CACACA_site5855]  6.05
3. AATAATTTGGTCTTATCAAAAATTAAAAATAAATAA [XGTACX_negctrl_site430]  6.05
4. TTCTTTTCAGAAGGAAAGAATTATAACATATCATAA [XGTACX_negctrl_site548]  6.13
5. ACGGACAATACGGAAACACACAAGTTATTTTATCAT [CACACA_site7310]  6.21
6. ATATTTTTATGATGTATCCAAGAAATGGAACTATAT [CACACA_negctrl_site1268]  6.23
7. TATTTAAAAATATATACACACATTTTATATTATTAT [CACACA_site781]  6.32
8. TATATAAAGATATATACACACAAAAAAAAAAAAAAA [CACACA_site6778]  6.32
9. TAATGTTGAGAATTTTGTACATATAGATCAATTTAT [XGTACX_site5426]  6.33
10. AATTATATATAAAGAAGTACTATTTCAAGGAGTTTT [XGTACX_site3837]  6.34
11. TTTTATTTAACTCATAATTTTTTAAAAAACAATTAT [XGTACX_negctrl_site19]  6.37
12. TTATATTTTAAGAAATGTACATGATATAATTATCAA [XGTACX_site8693]  6.39
13. AAAATATAAATATATTGTACTGTTATATAATAAAAT [XGTACX_site2132]  6.41
14. ATACATAAAATTAAAACACACATTTTATTAAATACG [CACACA_site2167]  6.44
15. AAAAAAAAAAAAAAAGGTACAGTAAAAAATTCCTCT [XGTACX_site5947]  6.46
16. TTTTTATATTTTACATGTACATAAATATATTATATA [XGTACX_site958]  6.46
17. AATATATATGGACATGCATGGACATAATAATCTATT [TGCATGCA_site838]  6.47
18. AAAAAAAAAAAAAAAAGTACAAAAATATATATGCAT [XGTACX_site8392]  6.48
19. TGGGCACCCATATACACACACAAATACAATGATAAA [CACACA_site4762]  6.48
20. TTTCCCTACCAAAAATGTACTTATAAGCGTTTTTAT [XGTACX_site739]  6.5
21. ATAATAATAATAAAAAGTACATTTAATTATATAGAA [XGTACX_site7742]  6.51
22. TTACACATGAGAAAATGTACATATAATAAAATATGT [XGTACX_site904]  6.52
23. TTCCAAAAAATTATTACACACATATGGGCACATATA [CACACA_site679]  6.54
24. TAACCTAAAATAACTACACACACATAAAAAAAAAAA [CACACA_site8807]  6.58
25. TTTTAAATAATACATACATGCATATATACACATATA [TGCATGCA_site8]  6.58
26. AAAAAAAAAAGACACACACACAAAAAAAGATATATA [CACACA_site6645]  6.58
27. TATATCCACATTTTTAGTACTTAAAAATAAATAAAC [XGTACX_site3826]  6.62
28. AATGATACTTAGGGGCATGTCTCTGGGGGCATAACC [CACACA_negctrl_site591]  6.63
29. ATATATGAAAATATATGTACACAACATATAAAATAG [XGTACX_site5132]  6.63
30. AGATATATAAATATTACACACTATATATCTATTTAT [CACACA_site6466]  6.64
31. ATGAAAAAAAGACATGCATGTAAATATAAATTGCTT [TGCATGCA_site504]  6.68
32. ATAAAGATATGACACACACACATATTATAGATATAT [CACACA_site7434]  6.69
33. AGAAAGAAGATATATACACACAAAAAAAGATATATA [CACACA_site6779]  6.75
34. TTATTTAAATATTGATGTACTCTCCTTATTATAATA [XGTACX_site1240]  6.76
35. GTTATATTTTTTTATACACACTGGAATATATAAATA [CACACA_site4282]  6.76
36. TTTTTTTATATTTTTAGTACACATTGGTATATATAT [XGTACX_site4114]  6.77
37. TCCTTTCAACCATATATAATGACATGTACTCAAAAA [GTGCAC_negctrl_site417]  6.77
38. AATTATATAACAAATTGTACGAATGAAAATATTATT [XGTACX_site4237]  6.79
39. AAAAAAAAAAAACACACACACACACCCATATATAAA [CACACA_site1170]  6.79
40. AACGATATCTGTACTACACACATTATGTCATCCTAT [CACACA_site5374]  6.81
41. AAATACATACATTAATGTACAAATAGAAACACTCTT [XGTACX_site1512]  6.85
42. ATTTATATTTAATATACACACATTATTTTTTTATAT [CACACA_site574]  6.86
43. CATATTTCTTTATTGGCACACATTTTTTCAATTATA [CACACA_site1618]  6.87
44. ATATTATATATATAGGTGCGAGTATTTTATAAATAT [GTGCAC_site9889]  6.93
45. TATAAACCCACCTACACACACAACGTAAATGCATTG [CACACA_site2238]  6.96
46. AACAAACACAGACACACACACACACCCAAATGATTA [CACACA_site2431]  6.98
47. ATTTATATATCGCCCACACACATGTGATTATTTATA [CACACA_site6905]  7
48. AATATAAATAAAAACACACACACACCGATATATATA [CACACA_site5283]  7.05
49. AAAATACATAAACACACACACACACCGATATATATA [CACACA_site9186]  7.14
50. ATAAATATGTAAAAAACATGCAAAAAATTAAAGACA [TGCATGCA_site912]  7.22
51. GTTCATCACATATACACATGCATATTCTAATATGTA [TGCATGCA_site809]  7.25
52. TTCAAAAAAGGAAAGTTGCACTTGATACGCTTATTA [GTGCAC_site9411]  7.38
53. TTATATGTATATATAGTGCAGAACAAAAGATTATAT [GTGCAC_site9599]  7.69
54. AATATATTTGTGTATGTGCGCAGTGTGTAATTTATT [GTGCAC_site9765]  7.92
55. TGAATATTTATACATGCACACTAAAATAAAGAATCT [CACACA_site5351]  8.07
56. AATATTTTTTTTTAAACATGCATATTTGCATTACCC [TGCATGCA_site437]  8.67
57. TATATATATATGTGTACACAAAAAATATTATATTAT [CACACA_site5505]  8.81
58. AATGTATTCTCTCATGCACACTTTCTTTAAGGGACC [CACACA_site5245]  8.87
59. TTCCAAAAAATTATTACACACATATGAGCACATATA [CACACA_site4543]  9.16
60. ATATATATATATATGTGTACACAAAAAATATTATAT [XGTACX_site5741]  9.26
61. GAAAAATTAATAAATAAACACACATATATATATATA [CACACA_site8835]  9.29
62. AAAAAAATGAAACACACACACACATATATATATATA [CACACA_site1043]  9.32
63. TTGAAGAATAAATATGCACACATGCATATATTTTTA [CACACA_site5840]  9.33
64. AATAAATATATATACACACCCATATATATATATATA [CACACA_site2595]  9.48
65. ATATATTTTTAATATGCACACAAGAATACATTCACA [CACACA_site914]  9.51
66. AAAGTAGGCTTATATGCACACTTTGAAATATTATAA [CACACA_site5117]  9.77
67. TTGTTCGATATATGCACACAGTTTTGTTATTTTTCC [CACACA_site4972]  9.91
68. TATATATATATGTGCACACATAAAGATATTATTTTT [CACACA_site3733]  10.1
69. TTCGTTCTTTTATGCACACTCAACATATAAATTAAA [CACACA_site1209]  10.1
70. TAAATTATAAATTGCACACATATTTTTATATTTATA [CACACA_site2976]  10.2
71. CATATTTGTATATGCACACATAAATTTTTCCATTTC [CACACA_site3467]  10.2
72. TTTTTCTTCTGCATTATGCACACTATAATTCGTTAA [CACACA_site2837]  10.2
73. GGTGCACCCATATACACACACAAATACAATGATAAA [CACACA_site1132]  10.2
74. ATGTATGTTTGTTATGCACACAAATGCATCTTATTT [CACACA_site8861]  10.3
75. ACGTTAGGCTTATTTGCACACTTGTATTATAATTTT [CACACA_site1317]  10.3
76. AGAATAAATATGCACACATGCATATATTTTTACACT [TGCATGCA_site893]  10.3
77. TTTTATGATAATTTTGCACACACTTAGGAAAAATTA [CACACA_site1556]  10.4
78. TTAGTATATACATTTGCACACATTATTTTTTAACAT [CACACA_site2618]  10.5
79. ATATTATATATATGTGCACACAAAAGATATATATAT [CACACA_site2125]  10.5
80. TTTCTTCTGCATTATGCACACTATAATTCGTTAAAA [CACACA_site5568]  10.5
81. CATATAAAAATGTGCACACACACACCCATATATATT [CACACA_site1526]  10.5
82. TTATGATAACTTTGCACACACTTAGGAAAAGTTATG [CACACA_site6836]  10.6
83. TATATATATATATGTGCACACATAAAGATATTATTT [CACACA_site3734]  10.6
84. TTAGTAAATACATTTGCACACATTATTTTTTAACAT [CACACA_site5448]  10.7
85. TACCCATGCATTTTTGCACACACATATATATATAAA [CACACA_site1429]  10.7
86. CCCATGCATTTTTGCACACACATATATTTATAAATA [CACACA_site6785]  10.7
87. TATGTGCACCCATATACACACACAAATACAATGATA [CACACA_site8295]  10.7
88. GTATGTTTGTTATGCACACAAATGCATCTTATTTCC [CACACA_site2690]  10.8
89. CCCATGCATTTTTGCACACACATATATATATAAATA [CACACA_site1430]  10.8
90. CATATAAAAATGTGCACACACACACCGATATATATT [CACACA_site4940]  10.8
91. TTACAACATGAAAATGTGCACATATATATATATATA  10.8
92. TTATGATAATTTTGCACACACTTAGGAAAAATTATG [CACACA_site4949]  10.9
93. TGTTGTAAATTAAAGACATGCACGTGAGAAAATATA [TGCATGCA_site285]  11
94. ATTATATATATGTGCACACAAAAGATATATATATAT [CACACA_site5205]  11.1
95. TTCCAAAAAGTTATTACACACATATGTGCACATATA [CACACA_site6465]  11.2
96. ATTCTATATATGTGCACACAAAAGATATATATATAT [CACACA_site2124]  11.4

From the supplement of paper PMC11417369
